The full ranking holds about 81,000 sequences; the median of “one-hybrid fitness for binding parS DNA” is about -0.17, and the highest 2% start at about 0.51. The sample as a whole holds a higher share of the highest values than the screen did.

B1: Caulobacter ParB omega fusion; a variant is named by its letters at X, in order, B8GW30 (parent)
chain: MESVVVGEPGMSEGRRGLGRGLSALLGEVDAAPAQAPGEQLGGSREAPIEILQRNPDQPRRTFREEDLEDLSNSIREKGVLQPILVRPSPDTAGEYQIVAGERAWRAAQRAGLKTVPIMVRELDDLAVLEIGIIENVQRADLNVLEEALSYKVLMEKFERTQENIAQTIGKSXSHVANXMRLLXLPDEVQSYLVSGELTAXHARAIAAAADPVALAKQIIEGGLSVRETEALARKAPNLSAGKSKGGRPPRVKDTDTQALESDLSSVLGLDVSIDHRGSTGTLTITYATLEQLDDLCNRLTRGI

The test covers variants of B1. The experiment in a line: one-hybrid fitness for binding parS DNA (scaled: cognate 1, non-cognate 0); higher = stronger binding. The note with it: with parS DNA site. An outline of the steps:
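Selection: bacterial one-hybrid in E. coli USO, HIS3 reporter with the site 19 bp from the promoter, 48 hours at 37°C on M9-minus-histidine plus 0.1 mM IPTG and 5 mM 3-AT. Libraries were Caulobacter ParB with four randomised specificity codons, sequenced on Illumina before and after selection. Fitness is the rescaled log change in variant-to-wild-type read ratio, anchored to the cognate and non-cognate sites.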
PNWL: the “one-hybrid fitness for binding parS DNA” value is not above 0.2.

In the case of PCED, the “one-hybrid fitness for binding parS DNA” value was not above 0.2.

As for HNST, the “one-hybrid fitness for binding parS DNA” value was not above 0.2.

SHDR: the “one-hybrid fitness for binding parS DNA” value is not above 0.2.

For the variant PGRS, the “one-hybrid fitness for binding parS DNA” value is not above 0.2.

In the case of GDYR, the “one-hybrid fitness for binding parS DNA” value is not above 0.2.

With GWST, the “one-hybrid fitness for binding parS DNA” value was not above 0.2.

Take QTYA: the “one-hybrid fitness for binding parS DNA” value is not above 0.2.

For the variant NGRC, the “one-hybrid fitness for binding parS DNA” value was not above 0.2.

On to RWQG, for which the “one-hybrid fitness for binding parS DNA” value worked out at 0.741.

Take RWQM: the “one-hybrid fitness for binding parS DNA” value was not above 0.2.

Regarding RWWY, the “one-hybrid fitness for binding parS DNA” value is not above 0.2.

For RWWG, the “one-hybrid fitness for binding parS DNA” value came out at 0.641.

With RWCM, the “one-hybrid fitness for binding parS DNA” value is not above 0.2.

As for RWDK, the “one-hybrid fitness for binding parS DNA” value was not above 0.2.

Regarding RWDG, the “one-hybrid fitness for binding parS DNA” value was 0.616.

Regarding RWDF, the “one-hybrid fitness for binding parS DNA” value was not above 0.2.

In the case of RWWR, the “one-hybrid fitness for binding parS DNA” value was not above 0.2.

Turning to RWCR, the “one-hybrid fitness for binding parS DNA” value was not above 0.2.

For RWQK, the “one-hybrid fitness for binding parS DNA” value was not above 0.2.

For the variant RWCG, the “one-hybrid fitness for binding parS DNA” value was found to be 0.688.

For QCIG, the “one-hybrid fitness for binding parS DNA” value is not above 0.2.

With ILHY, the “one-hybrid fitness for binding parS DNA” value was not above 0.2.

On to PETC, for which the “one-hybrid fitness for binding parS DNA” value is not above 0.2.

As to RDAC, the “one-hybrid fitness for binding parS DNA” value was not above 0.2.

On to CSPC, for which the “one-hybrid fitness for binding parS DNA” value was not above 0.2.

With WCDG, the “one-hybrid fitness for binding parS DNA” value was not above 0.2.

Regarding TEMT, the “one-hybrid fitness for binding parS DNA” value was not above 0.2.

Consider QRMV, for which the “one-hybrid fitness for binding parS DNA” value was not above 0.2.

In the case of PGQN, the “one-hybrid fitness for binding parS DNA” value is not above 0.2.

For the variant RFNK, the “one-hybrid fitness for binding parS DNA” value came to 0.203.

On to YQGC, for which the “one-hybrid fitness for binding parS DNA” value is not above 0.2.

For the variant RRKQ, the “one-hybrid fitness for binding parS DNA” value is not above 0.2.

RRKC: the “one-hybrid fitness for binding parS DNA” value came out at 0.649.

For the variant RRKR, the “one-hybrid fitness for binding parS DNA” value is not above 0.2.

As to RRVC, the “one-hybrid fitness for binding parS DNA” value was 0.673.

Take PLTK: the “one-hybrid fitness for binding parS DNA” value was not above 0.2.

Regarding INSY, the “one-hybrid fitness for binding parS DNA” value is not above 0.2.

As for ENFG, the “one-hybrid fitness for binding parS DNA” value was not above 0.2.

Consider RTYT, for which the “one-hybrid fitness for binding parS DNA” value came out at 0.952.

For the variant RTQT, the “one-hybrid fitness for binding parS DNA” value worked out at 0.925.

With RTRT, the “one-hybrid fitness for binding parS DNA” value was 0.747.

For the variant RTRK, the “one-hybrid fitness for binding parS DNA” value is not above 0.2.

Turning to RTRD, the “one-hybrid fitness for binding parS DNA” value is not above 0.2.

On to RTWT, for which the “one-hybrid fitness for binding parS DNA” value turned out to be 0.916.

With RTQQ, the “one-hybrid fitness for binding parS DNA” value was not above 0.2.

As to RTQM, the “one-hybrid fitness for binding parS DNA” value amounted to 0.352.

With RTWH, the “one-hybrid fitness for binding parS DNA” value was 0.254.

Regarding RTWN, the “one-hybrid fitness for binding parS DNA” value worked out at 0.461.

Consider RTYR, for which the “one-hybrid fitness for binding parS DNA” value is not above 0.2.

With RTYK, the “one-hybrid fitness for binding parS DNA” value was not above 0.2.

Take RGTV: the “one-hybrid fitness for binding parS DNA” value is not above 0.2.

Consider KKRF, for which the “one-hybrid fitness for binding parS DNA” value is not above 0.2.

As for SRPQ, the “one-hybrid fitness for binding parS DNA” value was not above 0.2.

On to ITEL, for which the “one-hybrid fitness for binding parS DNA” value is not above 0.2.

With RTSK, the “one-hybrid fitness for binding parS DNA” value was not above 0.2.

On to RTST, for which the “one-hybrid fitness for binding parS DNA” value was found to be 0.91.

Regarding RTGR, the “one-hybrid fitness for binding parS DNA” value is not above 0.2.

For the variant RTSF, the “one-hybrid fitness for binding parS DNA” value was determined as 0.246.

With RTGP, the “one-hybrid fitness for binding parS DNA” value was not above 0.2.

On to RTGT, for which the “one-hybrid fitness for binding parS DNA” value came to 0.912.

Take TRWL: the “one-hybrid fitness for binding parS DNA” value is not above 0.2.

HSDW: the “one-hybrid fitness for binding parS DNA” value is not above 0.2.

Consider HVPD, for which the “one-hybrid fitness for binding parS DNA” value was not above 0.2.

GQVR: the “one-hybrid fitness for binding parS DNA” value is not above 0.2.

Take FGAG: the “one-hybrid fitness for binding parS DNA” value is not above 0.2.

Turning to NLVS, the “one-hybrid fitness for binding parS DNA” value was not above 0.2.

With RHVT, the “one-hybrid fitness for binding parS DNA” value was 0.637.

Take RHKK: the “one-hybrid fitness for binding parS DNA” value was not above 0.2.

RHKF: the “one-hybrid fitness for binding parS DNA” value was determined as 0.255.

Consider RHVK, for which the “one-hybrid fitness for binding parS DNA” value is not above 0.2.

On to RHKT, for which the “one-hybrid fitness for binding parS DNA” value came out at 0.745.

On to RHVM, for which the “one-hybrid fitness for binding parS DNA” value was not above 0.2.

TMRL: the “one-hybrid fitness for binding parS DNA” value is not above 0.2.

Regarding CWHG, the “one-hybrid fitness for binding parS DNA” value was 0.244.

As to MPLG, the “one-hybrid fitness for binding parS DNA” value is not above 0.2.

Regarding YPFR, the “one-hybrid fitness for binding parS DNA” value is not above 0.2.

Take RTKR: the “one-hybrid fitness for binding parS DNA” value is not above 0.2.

On to RTVH, for which the “one-hybrid fitness for binding parS DNA” value is not above 0.2.

In the case of RTVD, the “one-hybrid fitness for binding parS DNA” value is not above 0.2.

Regarding RTKN, the “one-hybrid fitness for binding parS DNA” value was 0.441.

Turning to RTVG, the “one-hybrid fitness for binding parS DNA” value amounted to 0.979.

On to RTKG, for which the “one-hybrid fitness for binding parS DNA” value was 0.872.

For the variant KCHG, the “one-hybrid fitness for binding parS DNA” value is not above 0.2.

Turning to GQFL, the “one-hybrid fitness for binding parS DNA” value was not above 0.2.

For the variant PQKC, the “one-hybrid fitness for binding parS DNA” value is not above 0.2.

NWQS: the “one-hybrid fitness for binding parS DNA” value is not above 0.2.

As for RCAN, the “one-hybrid fitness for binding parS DNA” value amounted to 0.477.

Consider RRFS, for which the “one-hybrid fitness for binding parS DNA” value worked out at 0.743.

RRAH: the “one-hybrid fitness for binding parS DNA” value is not above 0.2.

As for RRFH, the “one-hybrid fitness for binding parS DNA” value is not above 0.2.

As to RRFN, the “one-hybrid fitness for binding parS DNA” value is 0.314.

On to RRAN, for which the “one-hybrid fitness for binding parS DNA” value is 0.583.

For RRAS, the “one-hybrid fitness for binding parS DNA” value amounted to 0.652.

Take RRFP: the “one-hybrid fitness for binding parS DNA” value is not above 0.2.

For the variant RRAD, the “one-hybrid fitness for binding parS DNA” value was not above 0.2.

As to MEPC, the “one-hybrid fitness for binding parS DNA” value was not above 0.2.

In the case of GRGV, the “one-hybrid fitness for binding parS DNA” value was not above 0.2.

As for MVCR, the “one-hybrid fitness for binding parS DNA” value was not above 0.2.

Regarding PWNF, the “one-hybrid fitness for binding parS DNA” value is not above 0.2.

On to ATEL, for which the “one-hybrid fitness for binding parS DNA” value is not above 0.2.

With REGS, the “one-hybrid fitness for binding parS DNA” value was not above 0.2.

For FMKF, the “one-hybrid fitness for binding parS DNA” value is not above 0.2.

For the variant IDST, the “one-hybrid fitness for binding parS DNA” value is not above 0.2.

On to HFES, for which the “one-hybrid fitness for binding parS DNA” value was not above 0.2.

For the variant QITI, the “one-hybrid fitness for binding parS DNA” value was not above 0.2.

As to LTWC, the “one-hybrid fitness for binding parS DNA” value was not above 0.2.

Take ADCT: the “one-hybrid fitness for binding parS DNA” value is not above 0.2.

Consider ENNV, for which the “one-hybrid fitness for binding parS DNA” value was not above 0.2.

With DYSL, the “one-hybrid fitness for binding parS DNA” value is not above 0.2.

With RCCY, the “one-hybrid fitness for binding parS DNA” value came to 0.526.

For the variant RPCY, the “one-hybrid fitness for binding parS DNA” value is not above 0.2.

RMCY: the “one-hybrid fitness for binding parS DNA” value was determined as 0.509.

As to RSCY, the “one-hybrid fitness for binding parS DNA” value came to 0.47.

As to WWVS, the “one-hybrid fitness for binding parS DNA” value is not above 0.2.

In the case of TIHD, the “one-hybrid fitness for binding parS DNA” value is not above 0.2.

Consider VITG, for which the “one-hybrid fitness for binding parS DNA” value was not above 0.2.

As to YPSN, the “one-hybrid fitness for binding parS DNA” value is not above 0.2.

RLIY: the “one-hybrid fitness for binding parS DNA” value stood at 0.437.

For RLPG, the “one-hybrid fitness for binding parS DNA” value amounted to 0.755.

On to RLIK, for which the “one-hybrid fitness for binding parS DNA” value is not above 0.2.

On to RLPH, for which the “one-hybrid fitness for binding parS DNA” value was not above 0.2.

As for RLPP, the “one-hybrid fitness for binding parS DNA” value is not above 0.2.

RLIG: the “one-hybrid fitness for binding parS DNA” value amounted to 0.934.

As to NLNR, the “one-hybrid fitness for binding parS DNA” value is not above 0.2.

YYRR: the “one-hybrid fitness for binding parS DNA” value is not above 0.2.

With VLMH, the “one-hybrid fitness for binding parS DNA” value was not above 0.2.

Consider LVRM, for which the “one-hybrid fitness for binding parS DNA” value is not above 0.2.

In the case of KHKS, the “one-hybrid fitness for binding parS DNA” value is not above 0.2.

With DGAP, the “one-hybrid fitness for binding parS DNA” value is not above 0.2.

Turning to RWTR, the “one-hybrid fitness for binding parS DNA” value was not above 0.2.

Regarding RWTQ, the “one-hybrid fitness for binding parS DNA” value is not above 0.2.

Turning to RWTP, the “one-hybrid fitness for binding parS DNA” value was not above 0.2.

On to RWTN, for which the “one-hybrid fitness for binding parS DNA” value stood at 0.338.

For RWTF, the “one-hybrid fitness for binding parS DNA” value was not above 0.2.

Take RWTY: the “one-hybrid fitness for binding parS DNA” value came to 0.37.

In the case of RWTT, the “one-hybrid fitness for binding parS DNA” value came to 0.705.

For the variant RWTD, the “one-hybrid fitness for binding parS DNA” value is not above 0.2.

On to RWTC, for which the “one-hybrid fitness for binding parS DNA” value worked out at 0.79.

For RWTG, the “one-hybrid fitness for binding parS DNA” value is 0.824.

Consider RWTS, for which the “one-hybrid fitness for binding parS DNA” value was determined as 0.956.

Regarding RWTH, the “one-hybrid fitness for binding parS DNA” value was not above 0.2.

For SCKV, the “one-hybrid fitness for binding parS DNA” value was not above 0.2.

With RMTE, the “one-hybrid fitness for binding parS DNA” value is not above 0.2.

Consider EKPG, for which the “one-hybrid fitness for binding parS DNA” value was not above 0.2.

Consider PAYN, for which the “one-hybrid fitness for binding parS DNA” value was not above 0.2.

Turning to HTMF, the “one-hybrid fitness for binding parS DNA” value is not above 0.2.

Consider AKDP, for which the “one-hybrid fitness for binding parS DNA” value is not above 0.2.

FKSC: the “one-hybrid fitness for binding parS DNA” value was not above 0.2.

For the variant TTMG, the “one-hybrid fitness for binding parS DNA” value is not above 0.2.

As for PSRP, the “one-hybrid fitness for binding parS DNA” value was not above 0.2.

As to QMFV, the “one-hybrid fitness for binding parS DNA” value was not above 0.2.

For YLKH, the “one-hybrid fitness for binding parS DNA” value worked out at 0.358.

Values taken from a collection of fitness landscapes (doi:10.1016/j.celrep.2020.107928).
